# miR122 inh: miR-122 inhibition in Huh7 cells. AID 602342. Huh7 miR-122 Renilla luciferase sensor, 48 h; neutral wells = 0, positive control = 100. activation (reporter increase), % at 12.5 µM. hit rate 0.3% among 340,000;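 active means mean replicate activation score at least 90 and every replicate individually at or above 90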;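 further: higher luciferase means less miR-122 activity so hits act as miR-122 inhibitors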
# Statin myotox sup: suppressors of simvastatin-induced myotoxicity in C2C12 myotubes. rescue of ATP level, % at 7.49 µM. hit rate 0.78% among 330,000. ATP luminescence, 48 h; scaled: DMSO 0, geranylgeraniol control 100. AID 602340;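 active means mean ATP rescue above about 67%, or every replicate alone reaching that limit, limit read from the data, passing the limit was not always enough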;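 further: myotubes were challenged with 10 µM simvastatin during compound exposure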
# NSD2 HMT inh: inhibitors of human histone methyltransferase NSD2; NSD2 peptide methylation, AlphaScreen, 120 min; inhibition, % at 12.5 µM; O96028; hit rate 0.54% among 310,000; in the data active means inhibition above about 50%
# Target sequence (O96028 whole entry, looked up): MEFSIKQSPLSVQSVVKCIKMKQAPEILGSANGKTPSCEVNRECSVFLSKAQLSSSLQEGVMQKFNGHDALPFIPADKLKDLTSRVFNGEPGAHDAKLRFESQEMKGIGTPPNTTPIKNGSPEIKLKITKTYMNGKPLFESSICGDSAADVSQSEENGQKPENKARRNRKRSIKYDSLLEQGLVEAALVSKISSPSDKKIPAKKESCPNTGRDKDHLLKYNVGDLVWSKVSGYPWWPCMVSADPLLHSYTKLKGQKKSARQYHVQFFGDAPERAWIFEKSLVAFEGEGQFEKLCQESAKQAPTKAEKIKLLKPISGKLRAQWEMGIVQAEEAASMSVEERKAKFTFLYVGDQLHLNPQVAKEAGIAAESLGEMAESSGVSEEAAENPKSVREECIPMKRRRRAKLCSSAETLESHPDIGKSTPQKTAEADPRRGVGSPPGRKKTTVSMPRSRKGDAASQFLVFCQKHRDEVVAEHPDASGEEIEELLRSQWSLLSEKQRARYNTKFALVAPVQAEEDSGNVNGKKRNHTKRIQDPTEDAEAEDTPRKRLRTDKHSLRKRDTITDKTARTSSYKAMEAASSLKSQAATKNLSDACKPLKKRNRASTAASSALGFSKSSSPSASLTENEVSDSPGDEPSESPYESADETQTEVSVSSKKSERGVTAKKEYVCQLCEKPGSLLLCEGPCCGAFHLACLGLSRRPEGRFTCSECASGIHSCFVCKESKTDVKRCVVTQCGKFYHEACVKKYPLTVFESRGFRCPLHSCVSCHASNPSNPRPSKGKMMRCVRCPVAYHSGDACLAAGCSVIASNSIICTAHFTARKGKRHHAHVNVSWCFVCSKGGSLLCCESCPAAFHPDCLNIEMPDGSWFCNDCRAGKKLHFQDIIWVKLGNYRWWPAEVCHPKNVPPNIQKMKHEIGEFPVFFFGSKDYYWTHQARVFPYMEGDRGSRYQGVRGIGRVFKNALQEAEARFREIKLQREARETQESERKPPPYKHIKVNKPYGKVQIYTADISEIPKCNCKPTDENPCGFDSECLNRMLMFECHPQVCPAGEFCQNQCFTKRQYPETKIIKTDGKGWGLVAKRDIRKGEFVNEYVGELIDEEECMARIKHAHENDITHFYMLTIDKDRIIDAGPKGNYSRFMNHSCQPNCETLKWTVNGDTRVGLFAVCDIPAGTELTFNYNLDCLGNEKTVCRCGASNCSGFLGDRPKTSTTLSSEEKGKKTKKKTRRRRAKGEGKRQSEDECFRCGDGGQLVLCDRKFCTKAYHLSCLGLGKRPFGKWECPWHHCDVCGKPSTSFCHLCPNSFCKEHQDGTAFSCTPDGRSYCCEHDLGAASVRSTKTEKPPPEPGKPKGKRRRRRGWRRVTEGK
# PglD inh: inhibitors of Campylobacter jejuni PglD acetyltransferase | hit rate 0.098% among 360,000 | inhibition, % at 12.5 µM | AID 602405 | purified PglD enzyme, DTNB colorimetric CoA detection; in the data active means inhibition above about 16%, passing the limit was not always enough
# * hit, by the source's call; u = inconclusive; x = not tested or not shown; [ ] = dose if it differs, or a comment. Compounds with a hit are over-represented: about 1.2% of the library has one in this group of screens.
SMILES,miR122 inh,Statin myotox sup,NSD2 HMT inh,PglD inh
CC(C)NC(=O)Nc1cccc2c1O[C@H](CN(C)Cc1ccc(-c3ccccc3)cc1)[C@H](C)CN([C@@H](C)CO)C2=O,-3[16.7 µM],3,x,1
CCOC(=O)c1cnc2cc(-c3ccc(Cl)cc3)nn2c1N,7,-15,-1,x
COc1ccc(OC)c(NS(=O)(=O)c2ccc(N3CCCC3=O)cc2)c1,120*,x,0,4
CC(C(=O)N1CCCC1)N(c1ccccc1)S(C)(=O)=O (configuration not stated),-1,3,-3,3
NCCCC[C@@H]1NC(=O)[C@H](CCC(=O)O)NC(=O)c2cc([N+](=O)[O-])cc(I)c2OCC[C@@H](C(N)=O)NC1=O,x,-3,x,-1
CCCOc1cccc(C(=O)O)c1,-2,98*,-1,-1
C[C@H](CO)N1C[C@H](C)[C@@H](CN(C)C(=O)Nc2cccc3ccccc23)OCCCC[C@H](C)Oc2ccc(NS(=O)(=O)c3ccc(Cl)cc3)cc2C1=O,-9[16.7 µM],u,x,1
Cc1ccc(-n2nnc(-c3nccs3)n2)cc1,100*,-36,x,-1
CC(C)c1ccc(NC(=O)C2CC(=O)N=C(N)S2)cc1 (configuration not stated),1,138*,4,-5
Cn1nc(CC(=O)N2CCN(c3ccccc3)CC2)c2ccccc2c1=O,344*,x,-7,0
Cc1ccc(S(=O)(=O)N(C)C[C@H]2Oc3ccc(NC(=O)Cc4ccccc4)cc3CC(=O)N([C@@H](C)CO)C[C@@H]2C)cc1,3[16.7 µM],85*,x,-75
CCOc1ccccc1N(CC(=O)Nc1ccc(OC)c(OC)c1)S(=O)(=O)c1ccccc1,7,-13,1,3
C[C@H](CO)N1C[C@H](C)[C@@H](CN(C)C(=O)Nc2ccc(F)cc2)OCCCC[C@H](C)Oc2ccc(NC(=O)Nc3ccccc3)cc2C1=O,1[16.7 µM],38,x,1
C[C@@H]1CCCCO[C@H](CN(C)C(=O)Nc2ccc3c(c2)OCO3)[C@H](C)CN([C@@H](C)CO)C(=O)c2cc(NS(=O)(=O)c3ccc(F)cc3)ccc2O1,-10[16.7 µM],92*,x,1
CC1CC(=O)C(C(C2=C(O)CC(C)CC2=O)c2ccccc2)=C(O)C1 (configuration not stated),33,101*,-3,-2
Cc1ccc(Cn2ncc3c(N4CCN(Cc5ccc(Cl)cc5)CC4)ncnc32)cc1,-2,8,1,0
CCc1[nH]c(=O)c(C#N)c2c1COC(C)(C)C2,-3,2,-3,2
O=C(/C=C/c1ccccc1)C1=C(O)C(=O)N(CCO)C1c1ccc2c(c1)OCO2 (configuration not stated),-3,115*,-5,-10
O=C(/C=C/c1cc2c(cc1Br)OCO2)NCc1ccc(F)cc1,-2,-1,-2,-5
COc1ccc(NC(=O)Nc2ccc3c(c2)[C@@H]2C[C@H](CC(=O)N4CCN(C)CC4)O[C@@H](CO)[C@@H]2O3)cc1,-3[16.7 µM],4,x,-1
C[C@@H]1CN([C@@H](C)CO)C(=O)c2cc(-c3ccncc3)cnc2O[C@H]1CN(C)Cc1ccc(F)cc1,9[16.7 µM],-4,x,-2
O=C(OCC(=O)N1CCCC1)c1cc(Cl)ccc1Cl,0,3,x,1
Cc1cccc(Nc2nc(CC(=O)O)cs2)c1,1,128*,2,-5
COc1cc(C(=O)Nc2cccc(C(=O)Nc3cc(C)ccn3)c2)cc(OC)c1OC,x,x,-1,x
CC(C)Sc1nc(SCC(=O)NCc2ccco2)c2c3c(sc2n1)COC(C)(C)C3,6,129*,1,0
SMILES,miR122 inh,Statin myotox sup,NSD2 HMT inh,PglD inh
O=C(c1ccccc1)c1nc[nH]c1C(=O)Nc1ccccn1,0,120*,-3,1
CCOc1ccc(C2SCC(=O)N2c2c(C)n(C)n(-c3ccccc3)c2=O)cc1 (configuration not stated),-2,117*,-3,-4
C=CCn1c(N)c(C(=O)N2CCOCC2)sc1=S,-1,-4,1,x
COc1ccc(-n2c(NC(=O)c3ccco3)c(C#N)c3nc4ccccc4nc32)cc1,-1,-1,-3,-2
Oc1ccc(Br)cc1CNc1cccc2cccnc12,x,83*,13,-3
CN(C)/C=C1\N=C(c2ccc(Cl)cc2Cl)OC1=O,-7,0,0,0
Cc1cc(C)n2nc(C(=O)Nc3cccc(S(=O)(=O)N4CCCC4)c3)nc2n1,0,10,-2,x
C[C@@H]1CN([C@H](C)CO)C(=O)c2cc(NS(=O)(=O)c3cn(C)cn3)ccc2O[C@@H]1CN(C)CC1CC1,-7[16.7 µM],7,x,7
Clc1ccccc1CNc1ncnc2nc[nH]c12,-1,101*,x,-1
COc1ccc(-c2nnn(CC(=O)N(c3cccc(O)c3)C(C)C(=O)NC3CCCC3)n2)cc1OC (configuration not stated),x,x,0,x
O=C(NCCCNCCCNC(=O)c1ccccn1)c1ccccn1,-3,115*,-1,2
C[C@H](CO)N1C[C@H](C)[C@@H](CN(C)C(=O)Nc2ccc(C(F)(F)F)cc2)Oc2ccc(NC(=O)Cn3cnnn3)cc2CC1=O,1[16.7 µM],-20,x,18*
C[C@@H]1CN([C@H](C)CO)S(=O)(=O)c2ccc(-c3cccnc3)cc2O[C@@H]1CN(C)C(=O)NC1CCCC1,6[16.7 µM],-8,x,-4
O=C(CN(C1CC1)S(=O)(=O)c1ccc(S(=O)(=O)NC2CCCCC2)cc1)Nc1ccccc1,53,x,0,-96
CNC[C@H]1OCCCC[C@H](C)Oc2ccc(NS(=O)(=O)c3cn(C)cn3)cc2C(=O)N([C@H](C)CO)C[C@@H]1C,1[16.7 µM],x,x,-1
CCc1c(C)c2ccc(OCC(=O)N(C)C)c(C)c2oc1=O,-2,0,3,-6
Cc1cc(C)n2nc(C(=O)OCC(=O)N(CC(C)C)C3CCS(=O)(=O)C3)nc2n1 (configuration not stated),-1,96*,1,4
COc1ccc2oc(-c3ccco3)cc(=O)c2c1,-1,x,x,-1
C[C@@H]1CN([C@H](C)CO)C(=O)Cc2cc(NC(=O)CCCCCC(=O)Nc3ccccc3N)ccc2O[C@@H]1CN(C)Cc1ccc(Cl)c(Cl)c1,-9[16.7 µM],85*,x,-1
Cc1noc(C)c1NC(=O)N(C)C[C@H]1Oc2c(NC(=O)Nc3ccccc3)cccc2C(=O)N([C@H](C)CO)C[C@H]1C,-2[16.7 µM],x,x,x
COc1ccc(C2CC(=O)Oc3c(C(CCN4CCCCC4)c4ccc(N(C)C)cc4)c(OC)cc(OC)c32)cc1 (configuration not stated),5,121*,x,8
Cc1cc(C(=O)COC(=O)C2=NNC(=O)CC2)c(C)n1-c1ccccc1,-5,141*,7,3
CO[C@H]1CN(C)C(=O)c2ccc(NC(=O)Cc3ccccc3)cc2OC[C@@H](C)N(CC2CC2)C[C@@H]1C,-9[16.7 µM],-28,x,3
CN1CCN(C2=C(NS(=O)(=O)c3ccccc3)C(=O)c3ccccc3C2=O)CC1,x,x,48,x
Cc1ccc(Cc2nnc3n(-c4ccccc4)nc(C(=O)c4ccccc4)n3c2=O)cc1,-5,91*,-4,-1
O=c1oc2ccccc2c(Nc2cccc(O)c2)c1[N+](=O)[O-],29,132*,16,-1
OC(c1cccc(OCc2ccccc2)c1)c1nnc(-c2ccccc2)o1 (configuration not stated),-12,146*,x,-1
CNC[C@H]1Oc2c(NC(=O)NC3CCCCC3)cccc2C(=O)N([C@H](C)CO)C[C@H]1C,1[16.7 µM],18,x,2

# Source: PubChem BioAssay (Broad Institute)
